Consider 32 compounds from PubChem BioAssay (EPA / NIEHS).

Results filed as inconclusive are left out. Active and inactive are the calls of the source. The calls were made as follows: active = hit-call score of the fitted dose curve at least 0.9, where 1 is the maximum; inconclusive = response in the unintended direction; inactive = score below 0.9.

A short description of the first assay: ATG_M_19_TRANS: Attagene TRANS-FACTORIAL HepG2 Assay for M19 Transcription Factor (Internal Marker) (AID 2282974). The note with it: HepG2 Attagene TRANS-FACTORIAL M19 internal marker reporter. In short, it runs like this: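 Using RT-PCR and capillary electrophoresis, reporter mRNA from transiently transfected human HepG2 cells was quantified following 24 h exposure; activity was fitted in the positive direction against DMSO.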
Take `O=P(O)(O)OCCC(F)(F)C(F)(F)C(F)(F)C(F)(F)C(F)(F)C(F)(F)F`: the result was inactive. Turning to `O=C(CC(=O)C(F)(F)C(F)(F)F)C(F)(F)F`, the result was inactive. For the compound `CCN(Cc1cccc(S(=O)(=O)O)c1)c1ccc(C(=C2C=CC(=[N+](CC)Cc3cccc(S(=O)(=O)O)c3)C=C2)c2ccc(O)cc2S(=O)(=O)[O-])cc1`, the outcome was inactive.

For the compound `O=C(O)C(F)(F)C(F)(F)F`, the result was inactive.

Consider `O=S(=O)(O)c1ccc2ccccc2c1`, for which the outcome was inactive. For `CC/C=C\CCOC(=O)c1ccccc1`, the compound was classed as inactive. Still for that read-out and setting: next, `COC(=O)C1CCC(C(=O)OC)CC1` (configuration not stated): “inactive”; `c1ccc(B(c2ccccc2)c2ccccc2)cc1`: “inactive”; `FC(F)(F)C(F)(F)C(F)(F)N(C(F)(F)C(F)(F)C(F)(F)F)C(F)(F)C(F)(F)C(F)(F)F`: “inactive”. Consider `COC(OC(C)=O)c1ccccc1` (configuration not stated), for which the call was inactive. The same measure, in the same setting: as for `CCCCCCCCC(F)(F)C(F)(F)C(F)(F)C(F)(F)C(F)(F)C(F)(F)F`, the entry is “inactive”; as for `FC(F)(F)C(F)(F)C(F)(F)CI`, “inactive”.

Regarding `CCCCCC=O`, the compound was called inactive.

Take `CC(CCl)OP(=O)(OC(C)CCl)OC(C)CCl` (configuration not stated): the outcome was inactive. Regarding `C=CC(F)(F)C(F)(F)C(F)(F)C(F)(F)C(F)(F)C(F)(F)C(F)(F)C(F)(F)C=C`, the outcome was inactive. With `O=S(=O)(OCCOC(F)(F)F)C(F)(F)F`, the compound was classed as inactive.

Another assay is described as follows: ATG_GAL4_TRANS: Attagene TRANS-FACTORIAL HepG2 Assay for GAL4 (Internal Marker) (AID 2282976). To be noted: HepG2 Attagene TRANS GAL4 internal marker reporter. The method in brief:
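First, HepG2 cells were transfected with reporter units under GAL4-UAS control. Next, they were treated with chemical for 24 h. Finally, RNA was reverse-transcribed, PCR-amplified, FAM-labelled and resolved by capillary electrophoresis, with induction scored against DMSO.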
Regarding `O=P(O)(O)OCCC(F)(F)C(F)(F)C(F)(F)C(F)(F)C(F)(F)C(F)(F)F`, the outcome was inactive.

`[Co]`: the call was inactive. Turning to `O=C(CC(=O)C(F)(F)C(F)(F)F)C(F)(F)F`, the compound was classed as inactive. Regarding `FC(F)(F)C(F)(F)C(F)(F)C(F)(F)C(F)(F)C(F)(F)C(F)(F)Br`, the compound was called inactive.

Turning to `O=C(O)C(F)(F)C(F)(F)F`, the result was inactive.

In the case of `C#C[C@]1(O)CC[C@H]2[C@@H]3CCc4cc(OC)ccc4[C@H]3CC[C@@]21C`, the compound was classed as inactive. Still for that read-out and setting: as for `OCCCC(F)(F)C(F)(F)C(F)(F)F`, the entry is “inactive”; as for `O=C(O)C(F)(F)C(F)(F)C(F)(F)C(F)(F)F`, “inactive”. On to `O=C(O)C(F)(F)C(F)(F)C(F)(F)C(F)(F)C(F)(F)C(F)(F)C(F)(F)C(F)(F)C(F)(F)C(F)(F)C(F)(F)C(F)(F)C(F)(F)F`, for which the call was inactive. Still for that read-out and setting: as for `O=C(O)C=C(C(F)(F)F)C(F)(F)F`, the entry is “inactive”; as for `O=S(=O)(O)c1ccc2ccccc2c1`, “inactive”. With `CC/C=C\CCOC(=O)c1ccccc1`, the compound was classed as inactive. Still for that read-out and setting: as for `CCCCOc1ccc(N)cc1`, the entry is “inactive”. Same read-out and setting: as for `CC(C)c1ccccc1N`, the entry is “inactive”. On the same count and under the same terms, next, `CC/C=C\CCOC(C)=O`: “inactive”; `FC(F)(F)C(F)(F)C(F)(F)C(F)(F)C(F)(F)C(F)(F)CCS`: “inactive”. In the case of `O=C(O)C(F)(F)C(F)(F)C(F)(F)C(F)(F)C(F)(F)C(F)(F)C(F)(F)C(F)(F)C(F)(F)C(F)F`, the compound was classed as inactive. Still for that read-out and setting: next, `c1ccc(B(c2ccccc2)c2ccccc2)cc1`: “inactive”; `FC(F)(F)C(F)(F)C(F)(F)N(C(F)(F)C(F)(F)C(F)(F)F)C(F)(F)C(F)(F)C(F)(F)F`: “inactive”. Turning to `O=S(=O)(O)C(F)(F)C(F)(F)C(F)(F)C(F)(F)C(F)(F)C(F)(F)C(F)(F)F`, the outcome was inactive. As for `O=C(O)C(F)(F)C(F)(F)C(F)(F)F`, the compound was classed as inactive. For `CCCCCCCCC(F)(F)C(F)(F)C(F)(F)C(F)(F)C(F)(F)C(F)(F)F`, the compound was called inactive. Turning to `FC(F)(F)C(F)(F)C(F)(F)C(F)(F)C(F)(F)C(F)(F)C(F)(F)C(F)(F)F`, the call was inactive. In the case of `Oc1ccc(Nc2ccccc2)cc1`, the call was inactive. Still for that read-out and setting: as for `CCCCCC=O`, the entry is “inactive”.

In the case of `O=S(=O)(OCCOC(F)(F)F)C(F)(F)F`, the outcome was inactive.
